This note sets out measurements from PubChem BioAssay (NCATS).

Records with an inconclusive call do not appear. Where a call stands in place of a potency, no number is given. Active and inactive are the calls of the source. Calls follow the shape of the dose curve; as a rule, active = well fitted inhibition curve with a large enough effect; inconclusive = small, poorly fitted or top-dose-only effect; inactive = no such curve, though single readings can be large or run the other way.

The assay is described as follows: Primary qHTS for small molecule stabilizers of the endoplasmic reticulum resident proteome: Secreted ER Calcium Modulated Protein (SERCaMP) assay (AID 1508630). The following applies: SH-SY5Y GLuc-SERCaMP (Gaussia luciferase released on ER calcium loss) secretion, thapsigargin, luminescence; series mostly up to 38.4 µM. The source says: Assay Provider: Brandon K. Harvey Ph.D.
National Institute on Drug Abuse, National Institutes of Health, Baltimore, MD
Endoplasmic reticulum (ER) dysregulation is associated with human pathologies including neurodegenerative, cardiovascular, muscular, and diabetic conditions. Maintenance of ER calcium is critical for functions of the ER and its depletion can lead to loss of ER resident proteins, in a process termed exodosis. Therapeutic compounds capable of attenuating the redistribution of ER proteins under pathological conditions may slow or stop disease progression. To identify such compounds, we performed a quantitative high-throughput screen (qHTS) using the SERCaMP assay, which monitors secretion of ER resident proteins triggered by calcium depletion.
SERCaMP was initially developed as a reporter of ER calcium homeostasis using a Gaussia luciferase with a modified signal peptide and carboxy-terminus (GLuc-SERCaMP), modifications that confer secretion of the reporter in response to ER calcium depletion (Henderson et al., 2014). The assay was used to screen 9,501 compounds, including a collection of drugs approved by the FDA (US), EMA (EU), NHI (Japan), and HC (Canada) regulatory agencies (Huang et al., 2011). Since the SERCaMP reporter reflects the exodosis phenomenon (Trychta et al., 2018a), compounds identified in the screen have the potential to prevent exodosis by different mechanisms such as stabilizing ER calcium or augmenting ERS retrieval.
1. Henderson, M.J., Wires, E.S., Trychta, K.A., Richie, C.T., and Harvey, B.K. (2014). SERCaMP: a carboxy-terminal protein modification that enables monitoring of ER calcium homeostasis. Mol Biol Cell 25, 2828-2839.
2. Huang, R., Southall, N., Wang, Y., Yasgar, A., Shinn, P., Jadhav, A., Nguyen, D.T., and Austin, C.P. (2011). The NCGC pharmaceutical collection: a comprehensive resource of clinically approved drugs enabling repurposing and chemical genomics. Sci Transl Med 3, 80ps16.
3. Trychta, K.A., Back, S., Henderson, M.J., and Harvey, B.K. (2018a). KDEL Receptors Are Differentially Regulated to Maintain the ER Proteome under Calcium Deficiency. Cell Rep 25, 1829-1840 e1826.
SEQUENCE No. (1, 2, 3, etc.); […] (e.g., Cells, Incubation, Reagent, etc.); VALUE and DESCRIPTION.
1; Reagent; 5 uL; 1000 SH-SY5Y cells per wells
3; Compound; 23 nL; Control inhibitor / compound library
5; Reagent; 100 nM; Thapsigargin
7; Reagent; 1 uL; 0.5x coelenterazine
8; Detection; Luminescence; ViewLux imaging system
NOTES (numbers refer to sequence above)
1; SH-SY5Y human neuroblastoma cells stably expressing GLuc-SERCaMP (SH-SY5Y-GLuc-ASARTDL) cells were seeded in 1,536 well white tissue culture treated plates (Corning, Cat# 7464) in DMEM-high glucose-sodium pyruvate (ThermoFisher Scientific, Cat #10569) supplemented with 10% bovine growth serum (Hyclone), 10 U/ml penicillin (Gibco), 10 ug/ml streptomycin (Gibco), and 20 mM HEPES.
2; Assay plates were incubated for 5 hour at 37C in a humidified incubator containing 5% CO2.
3; qHTS libraries (23 nl, final concentrations of 1.53 uM, 7.67 uM, 38.3 uM) or controls (neutral control: DMSO, positive control: dantrolene) were added using a Kalypsis pin-tool Robotic System equipped with 1536 pinheads.
4; Cells were then incubated for 16 hours at 37C, 5% CO2.
5; Thapsigargin was added at 100 nM to deplete ER calcium stores.
6; Cells were incubated for 4 hour (37 °C, 5% CO2)
7; Gaussia luciferase in the medium was measured by adding 1 ul of 0.5x coelenterazine (final concentration 0.07x) prepared in Gaussia Luciferase Glow Assay Buffer (Pierce), without addition of the Cell Lysis Buffer Reagent.
8; Luminescence was measured using a ViewLux […] CCD imaging system (Perkin Elmer) equipped with clear filters. […] The same controls were also used for the calculation of the Z' factor, a measure of assay quality control, as previously described (Zhang et al., 1999). […]
Take `CCCCCCCCCCCCCCCCCCOC[C@H](COP(=O)([O-])OCC[N+](C)(C)C)OC`: the Potency entry is “inactive”.
Regarding `CC(C)(C)c1cc(/C=C(\C#N)C(N)=S)cc(C(C)(C)C)c1O`, the Potency entry was “inactive”.
As for `Cc1ccc([N+](=O)[O-])cc1S(=O)(=O)N(C)C`, the Potency entry was “inactive”.
With `N[C@H]1CONC1=O`, the Potency entry is “inactive”.
On to `Nc1ncnc2c1ncn2C1CCCO1` (stereo not given), for which the Potency result was “inactive”.
Consider `CCCCC[C@H](CC(=O)NO)C(=O)N[C@H](C(=O)N1CCC[C@H]1CO)C(C)C`, for which the Potency entry was “inactive”.
The entry for `Nn1nnc2ccccc21` is “inactive”.
With `CN(C)S(=O)(=O)c1ccc2c(c1)/C(=C/c1cc3c([nH]1)CCCC3)C(=O)N2`, the Potency entry is “inactive”.
With `OC[C@H]1NC[C@@H](O)[C@@H]1O`, the Potency entry was “inactive”.
The entry for `CCCOC(=O)c1c(-c2ccccc2)nc(CC)c(C(=O)SCC)c1CCC` is “inactive”; for `N=C(N)SCCc1cnc[nH]1` it is “inactive”.
The entry for `COc1cc([C@@H]2c3cc4c(cc3[C@H](O)C3COC(=O)[C@@H]32)OCO4)cc(OC)c1OC` (stereo not given in full) is “inactive”; for `COc1cc(CNC(=O)CCCCCCC(C)C)ccc1O` it is “inactive”; for `Oc1ccc(Cn2cc[nH]c2=S)cc1` it is “inactive”.
Take `O=C(O)Cc1ccc(O)c(O)c1`: the Potency entry was “inactive”.
Take `CC1CCN(CC[C@H]2CCCN2S(=O)(=O)c2cccc(O)c2)CC1`: the Potency result was “inactive”.
Turning to `Nc1ccc2c3c(cccc13)C(=O)NC2=O`, the Potency entry is “inactive”.
The entry for `O=C(O)c1cccnc1C(=O)O` is “inactive”.
The entry for `O=c1oc(Cl)c(Cl)c2ccccc12` is “inactive”.
For `COc1ccc(-c2ccc(N)[n+](CCCC(=O)O)n2)cc1`, the Potency entry is “inactive”.
Turning to `CCC(=O)N1CCN(C(=O)c2ccccc2)CC1`, the Potency result was “inactive”.
For `COC(=O)[C@H](NC(=O)c1cc(-c2ccccc2)nc2ccccc12)c1ccccc1`, the Potency result was “inactive”.
Consider `CSC(N)=NCCC[C@H](N)C(=O)O`, for which the Potency result is “inactive”.
For `CN1CCc2cc(Cl)c(O)cc2[C@@H](c2ccccc2)C1`, the Potency entry is “inactive”.
For `C[C@@H](NCCc1ccc(O)cc1)[C@@H](O)c1ccc(O)cc1`, the Potency result was “inactive”.
Regarding `O=C(OCCN1CCOCC1)C1(c2ccccc2)CCCCC1`, the Potency entry is “inactive”.
As for `CN1CCC2(CCN3CCc4c(oc5ccccc45)C3C2)N(C)C1=O` (stereo not given), the Potency result was “inactive”.
Take `Cc1cccc(C)c1OCC(N)C(C)C` (stereo not given): the Potency entry is “inactive”.
On to `Cc1cc2c(cc1Cl)N(C(=O)Nc1ccnc3ccccc13)CC2`, for which the Potency result is “inactive”.
`O=[N+]([O-])c1cccc2c(Br)[nH]nc12`: the Potency entry was “inactive”.
With `c1ccc2nc(C3=NCCN3)ccc2c1`, the Potency result was “inactive”.
The entry for `O=C(O)C1CCNCC1` is “inactive”; for `CC1=C(/C=C/C(C)=C/C=C/C(C)=C\C(=O)O)C(C)(C)CCC1` it is “inactive”.
The entry for `CCCn1c(=O)c(C)cn2nc(N)nc12` is “inactive”; for `COc1cc(C(O)CO)ccc1O` (stereo not given) it is “inactive”; for `CCCn1c(=O)c2[nH]c(C3CCCC3)nc2n(CCC)c1=O` it is “inactive”.
As for `COc1cc(/C=C(\C#N)C(=O)Nc2nnc(C(F)(F)F)s2)ccc1OCc1ccc(C(F)(F)F)cc1C(F)(F)F`, the Potency entry was “inactive”.
As for `NOCC(=O)O`, the Potency result was “inactive”.
Consider `NC(N)=NC(N)=Nc1ccccc1`, for which the Potency entry was “inactive”.
On to `Cn1c(=O)c2c(nc(/C=C/c3cccc(Cl)c3)n2C)n(C)c1=O`, for which the Potency result was “inactive”.
